Results as given in PubChem BioAssay (NCI).
This is part of a sample that, as a whole, favours compounds with a hit. Of some 83,000 tested, about 20% had one in any assay.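 In brief: 96-well plates, 48 h treatment, single concentration, percent growth endpoint.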 A number with no mark means an inactive call. The source made the active and inactive calls. The calls were made as follows: active = growth percent below 10; inactive = the rest.

Legend:
Experiment in all cases: NCI-60 one-dose screen, 48 h (100 = growth as untreated, 0 = no growth, -100 = all killed)
Conditions in all cases: 10 µM unless noted
DU-145 prostate = tested on: DU-145 prostate
K-562 leukemia = tested on: K-562 leukemia
MALME-3M melanoma = tested on: MALME-3M melanoma
MDA-MB-231 breast = tested on: MDA-MB-231 breast
RXF 393 renal = tested on: RXF 393 renal
SF-268 CNS = tested on: SF-268 CNS
SF-295 CNS = tested on: SF-295 CNS
SF-539 CNS = tested on: SF-539 CNS
UACC-257 melanoma = tested on: UACC-257 melanoma
M14 melanoma = tested on: M14 melanoma
HCT-15 colon = tested on: HCT-15 colon
HT29 colon = tested on: HT29 colon
SNB-75 CNS = tested on: SNB-75 CNS
SNB-19 CNS = tested on: SNB-19 CNS
U251 CNS = tested on: U251 CNS
PC-3 prostate = tested on: PC-3 prostate
SK-MEL-5 melanoma = tested on: SK-MEL-5 melanoma
UACC-62 melanoma = tested on: UACC-62 melanoma
LOX IMVI melanoma = tested on: LOX IMVI melanoma
SK-MEL-28 melanoma = tested on: SK-MEL-28 melanoma

SMILES | growth (DU-145 prostate) | growth (K-562 leukemia) | growth (MALME-3M melanoma) | growth (MDA-MB-231 breast) | growth (RXF 393 renal) | growth (SF-268 CNS) | growth (SF-295 CNS) [%] | growth (SF-539 CNS) | growth (UACC-257 melanoma) | growth (M14 melanoma) | growth (HCT-15 colon) | growth (HT29 colon) | growth (SNB-75 CNS) [%] | growth (SNB-19 CNS) | growth (U251 CNS) | growth (PC-3 prostate) | growth (SK-MEL-5 melanoma) | growth (UACC-62 melanoma) | growth (LOX IMVI melanoma) | growth (SK-MEL-28 melanoma)
Cc1ccc2[nH]c(=O)c3c(c2c1)OC(N)=C(C#N)C31C(=O)c2cccc3cccc1c23 (stereo not given) | 101% | 87.8% | 99.2% | 87.4% | 97% | 94.6% | 104 | 95.9% | 108% | 98.2% | 105% | 95.6% | 84.4 | 97.1% | 95.2% | 89.3% | 94.3% | 88.9% | 93.5% | 98.7%
Cc1ccc(S(=O)(=O)n2cc(C3C(Cl)C(=O)N3c3ccc(N4CCOCC4=O)cc3)c3ccccc32)cc1 (stereo not given) | 63.6% | 22.5% | 56.4% | 16.5% | 65.5% | 57.9% | 82.5 | 28.1% | 74.3% | 25.7% | 28% | 56.6% | 31.1 | 70.8% | 48.7% | 43.5% | 43.8% | 51.3% | 34.2% | 69.3%
Cc1ccc(/C=C/C(=O)c2ccc(NC(=O)CSc3nc4c([nH]3)c(=O)n(C)c(=O)n4C)cc2)c(C)c1 | 40.1% | 55.9% | 58.7% | 5.32% (active) | -3.94% (active) | 46.2% | 47.6 | 55.1% | 62% | 56.8% | 70.7% | 53.3% | 18.9 | 0.886% (active) | -67.5% (active) | 49.3% | 69.5% | 69.5% | 39.1% | 62.2%
Nc1c(C(=O)O)cc(Cl)cc1[N+](=O)[O-] | 108% | 95.2% | 105% | 91.3% | 88.9% | 98% | 109 | 99.7% | 96.8% | 96.8% | 104% | 97.7% | 89.8 | 112% | 104% | 80.8% | 103% | 96.4% | 100% | 109%
C=C1C(=O)O[C@H]2[C@H]1CC/C(CNC(=O)c1cc3ccccc3[nH]1)=C\CC[C@@]1(C)O[C@@H]21 | -87.7% (active) | -20.6% (active) | -28.9% (active) | -46.6% (active) | -76% (active) | -27.3% (active) | 42.3 | -77.1% (active) | -49.2% (active) | -57.1% (active) | -78.9% (active) | -59.7% (active) | 48.4 | 22.4% | -16.8% (active) | -48.5% (active) | -87.6% (active) | -74.9% (active) | -78.8% (active) | -57.6% (active)
CC(C)CSc1oc(-c2ccccc2)nc1S(=O)(=O)c1ccccc1 | 99.3% | 92.4% | 95.6% | 89.4% | 82.6% | 87.3% | 84.3 | 101% | 92.2% | 98.3% | 93.7% | 86.2% | 89.3 | 102% | 84.2% | 79.9% | 90.7% | 66.9% | 96.1% | 115%
CCOC(=O)c1cn2ncnc(Oc3ccc(NC(=O)NC4CC4)c(F)c3)c2c1C | 110% | 88.6% | 107% | 99.3% | 97.2% | 95% | 98.5 | 85% | 107% | 109% | 60.4% | 110% | 91.3 | 89.2% | 82.5% | 87.7% | 94.9% | 86.9% | 87.7% | 108%
Cc1cc2nc(-c3c(-c4ccc(F)cc4)nc4sccn34)[nH]c2cc1C | 94.3% | 94.1% | 106% | 102% | 93.2% | 90.8% | 92.5 | 98.2% | 109% | 99.5% | 93% | 96.3% | 105 | 96.1% | 95.4% | 90.5% | 86.3% | 89% | 88.8% | 95.2%
CN(CCC#N)c1ccc(/C=C2\NC(=O)NC2=O)cc1 | 124% | 107% | 113% | 101% | 113% | 117% | 112 | 91.3% | 93.4% | 96.4% | 104% | 82.4% | 102 | 102% | 112% | 94.8% | 102% | 91.1% | 87.9% | 109%
O=C(Cn1nnc([N+](=O)[O-])n1)c1ccccc1 | 99.4% | 83.3% | 92.7% | 71.5% | 91.8% | 83.1% | 58 | 93.3% | 90.9% | 71.5% | 80.5% | 66.4% | 67.9 | 116% | 106% | 79.8% | 84.1% | 68.8% | 59.6% | 110%
Nc1c(C(=O)Nc2ccncc2)sc2nc3c(cc12)CCCCC3 | 89.2% | 51.8% | 90.6% | 90.9% | 84.2% | 99.5% | 71.5 | 73.2% | 76% | 91.9% | 64% | 52.9% | 93.5 | 95.9% | 83.7% | 83.8% | -0.0144% (active) | 80.7% | 84% | 82.5%
CC1=CCC[C@@H]2C1(C)CC[C@H](C)[C@@]2(C)CC1=CC(=O)C(SC(C)(C)C)=CC1=O (stereo not given in full) | 77.6% | 57.8% | 82.3% | 78.3% | 74.5% | 85.3% | 85.1 | 89.9% | 90.3% | 88.9% | 86.4% | 77% | 77.4 | 94.5% | 85% | 56.1% | 78.4% | 67.1% | 74.6% | 94.2%
CCOC(=O)c1c2c(n3c1NCC3)-c1ccccc1C2=O | 100% | 87.3% | 89.9% | 107% | 102% | 99.6% | 96 | 93.7% | 95.7% | 104% | 99.3% | 98.1% | 83.5 | 99.3% | 101% | 91.1% | 93.3% | 98.6% | 97.9% | 103%
COc1cc2c(c(OC)c1OC)C(=O)N[C@@H]1[C@@H](O)[C@@H](O)[C@H](O)C[C@@H]21 | 110% | 96.6% | 108% | 106% | 102% | 103% | 98.3 | 100% | 100% | 98.5% | 104% | 107% | 102 | 99% | 98.9% | 96.5% | 104% | 94.1% | 97.7% | 111%
CCOC(=O)c1c(NC(=O)c2ccc(OC)cc2)sc2c(CN(C)C)c(O)ccc12 | 84.3% | 24.1% | -57.5% (active) | 79.1% | 53.6% | 98% | 82.3 | 68.8% | -58% (active) | -69.4% (active) | 52.5% | 13.9% | 67.7 | 89% | 79.5% | 78.9% | 81.3% | 95.7% | 61.3% | -30.4% (active)
COc1ccc2cc(-c3cnc4nonc4n3)ccc2c1 | 62.9% | 13.6% | 48.3% | 76.4% | 23.4% | 36.6% | 31.4 | -16% (active) | 42% | 10.7% | 22.7% | 13.4% | 15.8 | 37.7% | 16.9% | 25.5% | 31.8% | 2.86% (active) | 25.5% | 86.3%
